# Shown are actives, neighbours in structure and some others; about 4.3% of the full set was active somewhere.
# GLP1R inv ag – qHTS of GLP-1 Receptor Inverse Agonists (Inhibition Mode); HEK293 GLP-1R CRE-luciferase, luminescence, 24 h; GLP-1R form is constitutively active; AID 624417, 2012; Potency, µM (series often up to 38.3 µM), for the others: at the top dose activity change, negative = inhibition, hits mostly inhibitors; 410,000 compounds, 1.6% hits; further: potency means the concentration at half of the fitted maximal effect; on the % scale 0 is the no-effect control and ±100 the full control effect; nearly all actives have a fitted effect of over 55% in size
# Target sequence (P43220 whole entry, looked up): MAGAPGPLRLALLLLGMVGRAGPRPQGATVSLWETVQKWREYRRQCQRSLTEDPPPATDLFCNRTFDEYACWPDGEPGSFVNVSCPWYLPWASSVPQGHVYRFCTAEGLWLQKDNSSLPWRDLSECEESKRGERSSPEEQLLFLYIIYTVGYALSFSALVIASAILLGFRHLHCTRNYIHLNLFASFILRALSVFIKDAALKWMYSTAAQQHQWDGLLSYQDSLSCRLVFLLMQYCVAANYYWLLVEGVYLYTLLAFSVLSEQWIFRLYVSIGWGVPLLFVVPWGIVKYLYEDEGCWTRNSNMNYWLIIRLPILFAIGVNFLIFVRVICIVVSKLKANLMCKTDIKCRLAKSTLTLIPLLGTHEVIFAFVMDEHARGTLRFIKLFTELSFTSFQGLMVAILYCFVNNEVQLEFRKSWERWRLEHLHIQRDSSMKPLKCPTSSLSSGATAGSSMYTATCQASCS
#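 HEK293 cells stably co-expressing constitutively active GLP-1R and a cAMP-responsive luciferase reporter were seeded in DMEM with 10% Nu serum, given compounds after 12 h, and incubated 24 h at 37 deg C. Luminescence was then read.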
# GLP1R ag – qHTS of GLP-1 Receptor Agonists; AID 624172, 2012; Glucagon-like peptide 1 receptor (Homo sapiens), P43220; HEK293 GLP-1R CRE-luciferase, luminescence, 4-6 h; cells express a hypersensitive GLP-1R form; Potency, µM (highest dose often 45.6 µM), for the others: top-dose activation, actives largely listed as activators; 380,000 compounds, 0.007% hits; further: potency means the concentration at half of the fitted maximal effect; % of control where 0% means no effect
# D3 ag – qHTS of D3 Dopamine Receptor Agonist: qHTS; D(3) dopamine receptor (Homo sapiens), P35462; D3R DiscoveRx beta-arrestin cells, luminescence, 90 min; max activation, %; 410,000 compounds, 0.58% hits; AID 652048, 2013; in the data active means max activation above about 30%; further: 0% is about no effect
#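 Cells at 1500/well, incubated overnight, then treated with pinned compounds (dopamine as control) for 90 min at 37 degrees C. DiscoveRx reagent added for 30 - 60 minutes at room temperature; luminescence read.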
# D3 antag – qHTS of D3 Dopamine Receptor Antagonist: qHTS. 360,000 compounds, 2.5% hits. max response, negative = inhibition, %. D3R cells, DiscoveRx beta-arrestin luminescence, antagonist mode; active compounds read low. D(3) dopamine receptor (Homo sapiens), P35462. AID 652054, 2013; in the data active means max response below about -50%; inconclusive means no clear call, values can overlap the other calls; further: on the % scale 0 is the no-effect control and ±100 the full control effect
#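 Cells plated overnight at 1500 cells/well, then exposed to library compounds with dopamine controls for 90 minutes at 37 degrees C. DiscoveRx reagent added for 30–60 minutes at room temperature; luminescence read, quantitative HTS format.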
# Active calls of the source: *; u = inconclusive; x = no result shown; ! = repeats disagree. Unless noted, the call rests on the fitted dose curve; in most records, active means well fitted curve in the direction sought with a large enough effect; inconclusive means small, poorly fitted or top-dose-only effect, or another doubt; inactive means no such curve, though single readings can be large; an effect the other way counts as inactive or inconclusive.
SMILES,GLP1R inv ag,GLP1R ag,D3 ag,D3 antag
CC(C)(C)OC(=O)N1CCC(C(=O)Nc2ccc(C(=O)NCc3ccccc3)cc2)CC1,-11%,5%,-10,-25
CC1(C)Cc2ccccc2-c2nnc(-c3ccco3)n21,-2%,-5%,-6,-52*
CCOCN(C(=O)Cn1c(C)nc2ccccc21)c1c(C)cccc1CC,-13%,x,-16,x
COc1ccc(-c2cc(C(=O)O)c3ccccc3n2)c(OC)c1,5%,8%,-10,-10
Cc1cccc(-n2ncc3c(N4CCOCC4)ncnc32)c1,3.2µM*,-9%,5,3
COc1ccc(CCNC(=O)Cc2c(C)c3cc4c(C(C)(C)C)coc4c(C)c3oc2=O)cc1,1%,x,7,x
CCOc1ccc(C(=O)OCCN(CC)CC)cc1,u,3%,-5,6
COC(=O)c1ccc(C)c(N(CCO)CCO)c1,0%,-6%,36*,-6
Nc1nc(SCc2ccccc2)c2ncn(Cc3ccccc3)c2n1,7.9µM*,23%,0,13
O=C(NCC(c1ccco1)N1CCN(c2ccccc2F)CC1)C(=O)NC1CCCC1 (configuration not stated),22%,-16%,36*,20
O=[N+]([O-])c1ccc(/C=C/c2ccc3ccccc3n2)cc1,10µM*,17%,-1,-12
O=S(=O)(Nc1ccc(-c2ccc(N3CCCCC3)nn2)cc1)c1ccc(OC(F)(F)F)cc1,11µM*,x,4,x
COc1ccccc1N1CCN(C(=O)c2cnc(N3CCOCC3)c3ccccc23)CC1,u,x,2,x
COc1ccc(C(=O)C2CCCN(Cc3cnc(N4CCCC4)s3)C2)cc1OC (configuration not stated),-36%,13%,-4,-7
O=C(/C=C/c1ccc(Cl)cc1Cl)n1cccn1,68%,0%,0,-59*
CC(=O)c1ccc(NC(=O)c2cc3c([nH]c2=O)CC(c2ccccc2)CC3=O)cc1 (configuration not stated),-30%,x,-3,x
CC(C)C(c1nnnn1Cc1ccccc1)N1CCN(Cc2ccc3c(c2)OCO3)CC1 (configuration not stated),8.9µM*,5%,-9,-7
O=C(NCCN1CCC(n2c(=O)[nH]c3ccccc32)CC1)c1c(F)cccc1F,-14%,-5%,-12,-92*
CCOc1ccc(NC(=O)Cn2c(=O)nc(-c3ccccc3)c3ccccc32)cc1,8%,x,5,x
O=C(NCCN1CCC(n2c(=O)[nH]c3ccccc32)CC1)c1ccc(F)cc1F,3%,-1%,-14,-109*
COc1nc2ccccc2nc1N1CCN(Cc2ccc3c(c2)OCO3)CC1,-5%,0%,5,-114*
CN(C)C(CNc1ccc(C(F)(F)F)cn1)c1ccccc1 (configuration not stated),u,17%,-15,-59*
COCC(=O)OC/C(O)=C(\C#N)c1nc2ccccc2[nH]1,5µM*,3%,1,2
C=C(C)C1CC=C(CN2CCN(Cc3ccccc3)CC2)CC1 (configuration not stated),u,-3%,-20,-57*
CNCCCOc1ccc(Cl)cc1C(C)(C)C,3.5µM*,7%,-12,u
SMILES,GLP1R inv ag,GLP1R ag,D3 ag,D3 antag
Cc1oc(-c2ccc(Cl)cc2)nc1CS(=O)CC(=O)NCCCN1CC(C)CC(C)C1 (configuration not stated),5.6µM*,8%,-9,1
CCCC(=O)NC1=C(Cl)C(=O)c2ccccc2C1=O,u,-11%,-28,-68*
CC(C)(C)OC(=O)N1CCC(c2c(C(=O)NCC3CCN(C4CCCC4)C3)cnn2-c2cccc(Cl)c2)CC1 (configuration not stated),13µM*,4%,-5,0
CCOC(=O)c1ccc(NC(=O)c2cccc(S(=O)(=O)N3CCN(C(C)=O)CC3)c2)cc1,-6%,17%,5,5
Cc1cc2c(cc1NS(=O)(=O)c1cccc(C#N)c1)n(C)c(=O)c(=O)n2C,17%,x,0,x
Nc1c(-c2ccccc2)cnn1-c1cccc(Cl)c1,u,2%,4,16
COc1ccc(-c2cc(C(F)(F)F)nc(-n3nc(C(F)(F)F)cc3C)n2)cc1,u,x,4,x
Fc1ccc(Nc2ncnc3onc(-c4ccc(Cl)cc4)c23)cc1Cl,6%,3%,13,x
CC(=O)c1cc(CN2CCN(Cc3ccc(C)cc3)C(CCO)C2)cs1 (configuration not stated),-19%,1%,-4,-86*
O=C(Nc1nc2c(F)cc(F)cc2s1)C1CC(=O)N(Cc2ccco2)C1 (configuration not stated),26%,-1%,-6,5
COc1cccc(CNC(=O)c2cccnc2Sc2ccccc2)c1,135%,u,-3,-1
COc1ccc(Cn2c(=O)[nH]c3cc(C(=O)Nc4ccc(N5CCN(C)CC5)cc4)ccc32)cc1,u,0%,2,12
CCOc1ccc(C(=O)NCC(=O)OCc2cc(C(C)=O)ccc2OC)cc1,9%,13%,-1,8
O=C(O)CSc1nc2sc3c(c2c(=O)n1-c1ccccc1)CCC3,-16%,3%,-13,-14
NC(=O)c1cc[n+](CC2=C(C(=O)[O-])N3C(=O)[C@@H](NC(=O)Cc4cccs4)[C@H]3SC2)cc1,x,x,7,x
CCOc1cccc(C2c3c(oc4ccc(F)cc4c3=O)C(=O)N2CCOC)c1 (configuration not stated),11%,x,-5,x
Cc1cc(/C=C2\SC(=S)N(Cc3ccco3)C2=O)c(C)n1-c1cccnc1,-2%,2%,-5,-13
Cc1ccc(NC(=O)Cn2nnc(-c3ccccc3)n2)c(C)c1,-3%,17%,7,x
Cc1cc2c(cc1S(=O)(=O)NCCc1ccccc1)NC(=O)CO2,u,6%,3,8
O=C(Nc1ccccc1F)c1csc(COCCO)n1,13%,7%,-24,-134*
CCC1=Nc2cc(C(=O)NCc3cccnc3)ccc2Sc2ccc(C)cc21,1.8µM*,17%,-16,-10
Cc1cccc(-n2ncc3c(=O)[nH]c(SCC(=O)NCCC4=CCCCC4)nc32)c1,16%,-4%,0,7
COC(=O)Nc1ncc(CN2CCc3ccccc3C2)s1,-3%,2%,-33,-74*
